Source: PubChem
In the library only some 6.1% were active in any assay of this set; here they are far more common.
ATXN viability – viability counter-screen for ATXN expression inhibitors; S2 cells (HEK-293 line with an ATXN2-luciferase reporter) viability, CellTiter-Fluor protease fluorescence, 24 h; Potency, µM (series often up to 56.7 µM), most hits filed as cytotoxic; 400,000 tested, 0.49% active; AID 651635; also: nearly all actives have a fitted effect of over 40% in size
HepG2 viability – HepG2 cytotoxicity, counter-screen for TGF-b inhibitors | HepG2 CAGA-GFP viability, ATP luminescence, 18 h | 410,000 tested, 0.76% active | AID 588856 | Potency, µM (series often up to 46.1 µM), actives largely listed as cytotoxic
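HepG2 CAGA-GFP cells (1000/well, DMEM with 1% FBS) received compound, then TGF-beta at 500 pg/mL final, and were incubated 18 hours at 37 degrees C. Viability was read by CellTiter-Glo luminescence. Media-only wells were set as complete cell-killing and DMSO as no toxicity.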
TGFb inhibitor – blocks TGF-b signaling; HepG2 CAGA-GFP TGF-b/SMAD3 reporter, GFP fluorescence, 18 h; TGF-beta stimulated, 500 pg/mL final; Potency, µM (series often up to 46.1 µM), usual class: inhibitors; 410,000 tested, 1.2% active; AID 588855; also: nearly all actives have a fitted effect of over 65% in size
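HEPG2 CAGA-GFP cells (1000/well, DMEM with 1% FBS) were pre-incubated 2 h at 37 degrees C, given compound by pin tool, then stimulated with TGF-beta at 500 pg/mL final for 18 h before per-cell GFP fluorescence imaging.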
VP16 counter – counter-screen for ROR gamma inhibitors: Gal4-VP16 reporter. Drosophila S2 Gal4-VP16 UAS-luciferase, luminescence, 20 h. Potency, µM (series often up to 53.6 µM), most hits filed as inhibitors. 310,000 tested, 3.5% active;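 also: Gal4-VP16 expression switched on by copper sulfate through the metallothionein promoter; nearly all actives have a fitted effect of over 50% in size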
ATXN2 expr inh – inhibitors of ATXN2 expression | AID 1745845 | HEK-293 ATXN2-luciferase reporter, luminescence, 24 h | 360,000 tested, 0.72% active | Potency, µM (top dose mostly 57 µM), hits mostly inhibitors; also: nearly all actives have a fitted effect of over 55% in size
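ATXN2-luciferase reporter cells (luciferase flanked by upstream and downstream ATXN2 gene portions) were treated 24 h at 37 °C with compounds at up to 57 uM. SteadyGlo luminescence gave expression; GF-AFC fluorescence gave viability.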
RORg inh – blocks mouse ROR gamma transcriptional activity | P51450 | Drosophila S2 Gal4-RORgamma UAS-luciferase reporter, 20 h | Potency, µM (series often up to 53.6 µM), hits mostly inhibitors | 310,000 tested, 5.4% active | AID 2551; also: nearly all actives have a fitted effect of over 60% in size
Target sequence (P51450 whole entry, looked up, the tested form may be a part): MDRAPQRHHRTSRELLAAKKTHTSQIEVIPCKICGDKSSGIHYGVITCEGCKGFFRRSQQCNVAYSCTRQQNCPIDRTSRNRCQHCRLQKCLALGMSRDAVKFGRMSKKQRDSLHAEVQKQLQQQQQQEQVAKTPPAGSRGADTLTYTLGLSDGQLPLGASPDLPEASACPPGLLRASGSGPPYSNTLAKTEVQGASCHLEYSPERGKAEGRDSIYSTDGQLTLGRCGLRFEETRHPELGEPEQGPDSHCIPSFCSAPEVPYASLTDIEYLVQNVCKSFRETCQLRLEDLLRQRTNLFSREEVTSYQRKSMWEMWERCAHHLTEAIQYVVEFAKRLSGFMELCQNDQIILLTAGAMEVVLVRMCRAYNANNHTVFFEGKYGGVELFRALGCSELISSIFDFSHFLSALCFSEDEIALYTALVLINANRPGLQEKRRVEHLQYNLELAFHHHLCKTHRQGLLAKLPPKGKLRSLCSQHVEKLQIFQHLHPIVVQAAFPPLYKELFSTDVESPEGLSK
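Luminescence from a UAS-regulated Photinus luciferase reporter in stably transfected Drosophila Schneider cells is measured; decreased signal marks ROR gamma inhibition. Fusion expression is induced by 700 uM copper sulfate for 20 hr.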
Large screens that a line does not name were inactive. Calls follow the shape of the dose curve; as a rule, active = well fitted curve in the direction sought with a large enough effect; inconclusive = small, poorly fitted or top-dose-only effect, or another doubt; inactive = no such curve, though single readings can be large; an effect the other way counts as inactive or inconclusive.

C=CCNC(=O)/C(C#N)=C/c1cc(Br)ccc1OC	ATXN viability inconclusive, VP16 counter inconclusive, RORg inh 13µM
Brc1ccc2c(c1)-c1ccccc1C1=NCCN12	ATXN viability inconclusive, TGFb inhibitor 15.8µM (no result: VP16 counter, ATXN2 expr inh, RORg inh)
N#CC1=C(S)N(c2ccc(F)cc2)C2(CCCCC2)NC1=O	RORg inh inconclusive
O=C(Nc1ccc(Oc2ccc3ccccc3c2)cc1)c1ccco1	VP16 counter 10µM, ATXN2 expr inh inconclusive
Cc1ccc2nc(-c3ccc(C)c(NC(=O)COc4ccc(Br)cc4)c3)oc2c1	none (no result: ATXN viability, VP16 counter, ATXN2 expr inh, RORg inh)
COc1ccccc1-c1cc(NC=O)c2ncc(-c3cccc(C(C)=O)c3)n2c1	ATXN viability inconclusive, ATXN2 expr inh inconclusive (no result: VP16 counter, RORg inh)
N/C(=N\OC(=O)c1ccc(Cl)cc1)c1ccc(Cl)cc1	none
Cc1ccc(CCNC(=O)c2ccc(CSCc3ccc(C)cc3)o2)cc1	TGFb inhibitor inconclusive (no result: ATXN viability, VP16 counter, ATXN2 expr inh, RORg inh)
CCCCCc1ccc(OCCCC[n+]2ccccc2)c(CCCCC)c1	ATXN viability inconclusive, TGFb inhibitor inconclusive, ATXN2 expr inh 14.1µM, RORg inh inconclusive
COC(=O)[C@H](CCCN=C(N)N)NS(=O)(=O)c1ccc(C)cc1	none (no result: ATXN viability, HepG2 viability, TGFb inhibitor, VP16 counter, RORg inh)
O=C(CSc1nncs1)Nc1nnc(-c2ccccc2)o1	VP16 counter inconclusive, RORg inh 11µM
O=C(/C=C/c1ccco1)NC(=S)Nc1cc(-c2nc3ccccc3s2)ccc1Cl	ATXN viability inconclusive, VP16 counter 1µM, RORg inh 0.631µM
CC1=NN(c2cccc(C(=O)O)c2)C(=O)/C1=C\C=C/c1ccccc1	ATXN viability inconclusive, TGFb inhibitor inconclusive, VP16 counter 3.55µM, ATXN2 expr inh inconclusive, RORg inh 1.12µM
Cc1cccc(CN2Cc3cccc4c3[C@H](C=CC4)CC2=O)c1	none (no result: ATXN viability, VP16 counter, ATXN2 expr inh, RORg inh)
Cc1nc(NC2CCCCC2)c2nc(-c3ccccc3)n(CCN(C)C)c2n1	none (no result: ATXN viability, HepG2 viability, TGFb inhibitor, ATXN2 expr inh)
CCN(C(=O)COC(=O)CNC(=O)c1ccccc1C)C1=CCCCC1	none (no result: VP16 counter, ATXN2 expr inh, RORg inh)
C=CCOc1c(CNc2ccc(S(N)(=O)=O)cc2)cccc1OC	none
CNC(=S)Nc1ccc([N+](=O)[O-])c(C)c1	VP16 counter inconclusive, RORg inh 10µM
CCOC(=O)c1c(C)n(-c2ccccc2)c2ccc(OC(=O)c3ccc(OCC)c(OCC)c3)cc12	none (no result: VP16 counter, RORg inh)
CC(C)(C)n1nc(Cc2cccc3ccccc23)c2c(N)ncnc21	ATXN viability inconclusive, TGFb inhibitor 14µM (no result: VP16 counter, RORg inh)
CCCCN1CN(Cc2ccccc2)CNC1=S	VP16 counter 5µM, RORg inh 4.5µM
Cc1cccc(OCc2n[nH]c(=S)n2-c2ccccc2)c1	VP16 counter inconclusive, RORg inh 2.2µM
CCOc1ccc(C(C)NC(=S)NCc2ccc(F)cc2)cc1 (centres undefined)	ATXN viability inconclusive, VP16 counter 3.16µM, RORg inh 3.55µM
CCC(C)(C)c1ccc(OCCCC[n+]2ccccc2)c(C(C)(C)CC)c1	TGFb inhibitor inconclusive, VP16 counter 17.8µM, ATXN2 expr inh inconclusive, RORg inh inconclusive
CC1(C)Cc2c(cnn2-c2ccccc2)C(=O)/C1=N\NC(=O)c1ccccc1N	none
COC(=O)N1CCC2(CC1)CN(c1cccc(-c3ccccc3)c1)C2	none (no result: ATXN viability, HepG2 viability, TGFb inhibitor, ATXN2 expr inh)
COc1ccc(C2CC(O)(c3ccccc3)Oc3c(C)ccc(C(C)C)c32)cc1 (centres undefined)	TGFb inhibitor 16µM, VP16 counter inconclusive (no result: ATXN viability, ATXN2 expr inh)
Cc1cccc(N=c2oc3cc(O)ccc3cc2C(N)=O)c1	TGFb inhibitor inconclusive, VP16 counter 14µM, RORg inh 11µM (no result: ATXN viability)
COc1ccc(/C=N/NC(=O)c2ccccc2[N+](=O)[O-])cc1CN1CCc2cc(OC)c(OC)cc2C1C (centres undefined)	none
CCOC(=O)CNC(=S)n1cnc(N)n1	TGFb inhibitor inconclusive, RORg inh 7.9µM
CCOC(=O)c1sc(Nc2nc3c(OC)cccc3s2)cc1C	TGFb inhibitor inconclusive, VP16 counter inconclusive, RORg inh inconclusive
CCN(CC)/[N+]([O-])=N/Oc1cc(O/N=[N+](\[O-])N(C)C)c([N+](=O)[O-])cc1[N+](=O)[O-]	HepG2 viability 10µM, TGFb inhibitor 6.3µM, RORg inh inconclusive (no result: ATXN viability, ATXN2 expr inh)
S=C(Nc1nc2c(s1)CCCC2)NC1CC1	ATXN viability inconclusive, VP16 counter 1.78µM, RORg inh 1.26µM
C[C@H](NC(=O)OC(C)(C)C)[C@@H](O)c1ccco1	none (no result: ATXN viability, VP16 counter, ATXN2 expr inh, RORg inh)
CSCSC1=C(C#N)C(c2ccc(Cl)cc2)C(C(C)=O)=C(C)N1 (centres undefined)	VP16 counter inconclusive, RORg inh 14.1µM (no result: ATXN viability, HepG2 viability, TGFb inhibitor, ATXN2 expr inh)
Cc1ccc2c(=O)cc(C(=O)Nc3nc4ccc(Cl)cc4s3)oc2c1C	none (no result: VP16 counter, RORg inh)
O=C(NC(=S)Nc1ccc(N2CCOCC2)cc1)c1ccccc1	VP16 counter inconclusive, RORg inh 8.9µM
C/C(=N\NC(=O)C1CC1c1ccccc1)c1cccc([N+](=O)[O-])c1 (centres undefined)	TGFb inhibitor 11µM, VP16 counter inconclusive
FC(F)(F)c1ccc(C2[C@H]3CN(Cc4ccc(-c5ccccc5)cc4)[C@H](c4ccccc4)C34CC2(c2cccnc2)C4)cc1 (some centres undefined)	TGFb inhibitor inconclusive
CC(=O)Nc1cccc(NC(=O)c2ccc(C)c([N+](=O)[O-])c2)c1	none
CCOCCCN1CN(Cc2ccccc2)CNC1=S	VP16 counter 3.5µM, RORg inh 2.5µM
COc1ccc(NC(=O)CC(C)S(=O)(=O)c2cc3c(cc2C)NC(=O)CO3)cc1OC (centres undefined)	none (no result: VP16 counter, RORg inh)
C=CCn1c(COc2ccccc2OC)nc2ccccc21	VP16 counter inconclusive, RORg inh inconclusive (no result: ATXN2 expr inh)
O=C(N/N=C/c1cc([N+](=O)[O-])ccc1Cl)c1cc(-c2ccccc2)nc2ccccc12	none
CC(=O)Nc1ccc(NC(=O)C(NS(=O)(=O)c2ccc(Br)s2)c2ccccc2)cc1 (centres undefined)	none (no result: VP16 counter, RORg inh)
O=c1c(-c2cccs2)nc2cnc(N3CCOCC3)nc2n1-c1ccccc1	none (no result: ATXN viability, HepG2 viability, TGFb inhibitor, ATXN2 expr inh)
CC(=O)c1ccc(OC2C(O)COC2/C=C/c2ccc(Cl)cc2)cc1 (centres undefined)	none (no result: ATXN viability, HepG2 viability, TGFb inhibitor, ATXN2 expr inh)
CCn1c(-c2ccccc2F)nc2cc(NC(C)=O)cc(C(=O)N(C)Cc3ccccn3)c21	none (no result: HepG2 viability, TGFb inhibitor, VP16 counter, ATXN2 expr inh, RORg inh)
CCC1(C)Cc2nc3[nH]c(=S)n(-c4ccccc4C)c(=O)c3cc2CO1 (centres undefined)	VP16 counter 10µM, RORg inh 6.31µM
CNC(=S)NNC(=O)c1sc2cc(C(F)(F)F)cnc2c1-c1ccccn1	HepG2 viability 2.5µM, RORg inh 1.1µM
COc1ccc(N(Cc2cccs2)C(=O)COc2cc(C)c(Cl)c(C)c2)cc1	TGFb inhibitor 15.8µM (no result: ATXN viability, VP16 counter, ATXN2 expr inh, RORg inh)
O=C(NCc1ccccn1)c1c(O)c2cccc3c2n(c1=O)CC3	VP16 counter inconclusive, RORg inh 2.8µM
